Inconclusive results are not listed. Entries that show only a call come without a potency. Activity calls are given as the source filed them. Unless noted, calls follow the shape of the dose curve; as a rule, active = well fitted curve in either direction with a large enough effect (not every such curve was filed as active); inconclusive = small, poorly fitted or top-dose-only effect, or another doubt; inactive = flat fitted curve, though single readings scatter.
What was measured:
[1] = AP1 Signaling Pathway (AID 357);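 also: ME-180 reporter cells stimulated with EGF at its EC50 level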
Procedure, shortened: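 Beta-lactamase reporter under AP-1 response element, ME-180 background. Stimulus: EC50 EGF. Compound exposure 5 h, 37 °C. Detection: CCF4, 2.5 h RT, 460/530 nm. Values: AC50 from titration.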

[2] = biological target: Cytochrome P450 1A2 (Homo sapiens) (UniProt P05177); assay: p450-cyp1a2 (AID 410; calls by dose curve)
Procedure, shortened: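 Inhibition was calculated relative to 57 uM furafylline (full inhibition). The reaction used human CYP1A2 at 20nM with Luciferin-ME at its Km, 100uM, driven by an NADPH-regenerating system for 60 min at room temperature.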

[3] = NFAT Signaling Pathway (AID 444); settings: Jurkat NFAT-bla M1, carbachol, beta-lactamase ratio, 5 h; at 17.2 µM (top of the series) unless noted;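 also: carbachol stimulus at about its EC50 of 1 µM final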
Procedure, shortened: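 Jurkat cells with NFAT-driven β-lactamase reporter and co-expressed M1 receptor, stimulated with carbachol (final 1 uM, ~EC50), compound titration, 5 h at 37 °C. CCF4 loaded 1 h at RT; 460/530 nm ratio gave %activity and AC50.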

[4] = Stat Signaling Pathway (AID 446);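 also: ME-180 cervical cancer cells given 40 pM IL-6 alongside compound; SIE-controlled beta-lactamase reporter measured as 460/530 nm FRET emission ratio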
Procedure, shortened: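 ME-180 cells carrying a SIE-driven beta-lactamase reporter are stimulated with 40 pM IL-6 for 5 h at 37C in the presence of compound. The 460/530 nm FRET substrate ratio is read after 2.5 h at RT. Data are normalised to 300 pM IL-6 and to 125 nM JAK inhibitor controls.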

[5] = biological target: Glucocorticoid receptor (Homo sapiens) (UniProt P04150); assay: GR-EFC Redistribution (AID 451; calls by dose curve; also: potency is read from the fitted curve at half-maximal effect); settings: CHO-K1 GR-EFC translocation, beta-gal luminescence, 2 h
Procedure, shortened: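 CHO-K1 cells expressing nuclear EA and GR-ED fragments of b-gal; compounds titrated up to 46 uM final, 2 h at 37 C. GR nuclear translocation read as complemented b-gal luminescence after 1 h RT detection.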

[6] = biological target: Mitogen-activated protein kinase 10 (Mus musculus) (UniProt Q61831); assay: JNK3 AlphaScreen Assay (AID 530);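 also: kinase came from lysate of stimulated human HepG2 cells; signal reports phosphorylation of biotinylated GST-cJun 1-79 at Ser73 with 10 µM ATP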
Procedure, shortened: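 qHTS format: compounds tested as titrations against IL-1beta/TNF-alpha-activated HepG2 lysate JNK3 with biotin-GST-cJun substrate and 10 uM ATP at room temperature. Loss of anti-phospho-cJun AlphaScreen signal indicates inhibition.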

[7] = qHTS Assay for Lipid Storage Modulators (AID 1519; calls by dose curve); settings: Drosophila S3 cells, BODIPY lipid droplet/cell ratio, laser cytometry, cells loaded with oleic acid; for activity change, negative = inhibition: at 25.7 µM (top of the series)
Procedure, shortened: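 Cells seeded at 5,000 per well were treated with compounds over a concentration series and loaded with oleic acid (400 uM, as added). Lipid droplet fluorescence (488 nm excitation, 500-530 nm channel) was read by laser-scanning cytometry and normalized to 20 uM Triacsin C.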

[8] = biological target: ATP-dependent 6-phosphofructokinase (Trypanosoma brucei brucei) (UniProt O15648); assay: qHTS Assay to Find Inhibitors of T. brucei phosphofructokinase: hit validation (AID 492961; active = well fitted curve in the direction sought with a large enough effect; an effect the other way counts as inactive or inconclusive)
Procedure, shortened: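 Luminescence from ADP-Glo reports ADP generated as T. brucei PFK (1.25 nM) phosphorylates 0.5 mM fructose-6-phosphate using 0.1 mM ATP. Reactions ran 45 min at room temperature, pH 8.0.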

[9] = biological target: Luciferin 4-monooxygenase (Photinus pyralis) (UniProt P08659); assay: Biochemical firefly luciferase enzyme assay for NPC (AID 624030; active = well fitted curve in the direction sought with a large enough effect; an effect the other way counts as inactive or inconclusive;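 also: purified P. pyralis luciferase at 10 nM with luciferin and ATP substrate; nearly all actives have a fitted effect of over 70% in size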)
Procedure, shortened: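 Purified P. pyralis luciferase at 10 nM in 50 mM Tris Acetate (final), luminescence read within 5 minutes of enzyme addition to compounds. Activity normalised to PTC124 versus DMSO; concentration-response curves classed by r2, magnitude and activity.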

[10] = S16 Schwann cell PMP22 intronic element firefly luciferase assay (AID 624032; active = well fitted curve in the direction sought with a large enough effect; an effect the other way counts as inactive or inconclusive; also: nearly all actives have a fitted effect of over 30% in size)
Procedure, shortened: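 Rat S16 Schwann cells stably carrying firefly luciferase driven by a PMP22 intronic element, in 10% FBS, treated 24 h at 37 C. ONE-Glo luminescence normalized to PTC124 control and DMSO (0%); curves classed by r2, magnitude and activity.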

[11] = qHTS profiling for inhibitors of Plasmodium falciparum proliferation (AID 504749; active = well fitted curve in the direction sought with a large enough effect; an effect the other way counts as inactive or inconclusive; also: nearly all actives have a fitted effect of over 60% in size); settings: P. falciparum in erythrocytes, SYBR Green DNA, 72 h, at 12.8 µM (top of the series)
Procedure, shortened: (§1)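 Readout was DNA-dye fluorescence from lysed cultures, ex 485/em 535 nm. Parasitized red cells had grown 72 h with compound; data scaled between 0.29 uM artemisinin and DMSO wells and corrected using vehicle-only plates.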

[12] = tested on: CP191; assay: as above; settings: P. falciparum in erythrocytes, SYBR Green DNA, 72 h; series mostly up to 12.8 µM
Procedure, shortened: as §1

[13] = tested on: CP217; assay: as above; settings: P. falciparum in erythrocytes, SYBR Green DNA, 72 h; series mostly up to 12.8 µM
Procedure, shortened: as §1

[14] = tested on: CP250; assay: as above; settings: P. falciparum in erythrocytes, SYBR Green DNA, 72 h; series mostly up to 12.8 µM
Procedure, shortened: as §1

[15] = tested on: CP256; assay: as above; settings: P. falciparum in erythrocytes, SYBR Green DNA, 72 h; series mostly up to 12.8 µM
Procedure, shortened: as §1

[16] = tested on: FAB9; assay: as above; settings: P. falciparum in erythrocytes, SYBR Green DNA, 72 h; series mostly up to 12.8 µM
Procedure, shortened: as §1

[17] = tested on: JCK; assay: as above; settings: P. falciparum in erythrocytes, SYBR Green DNA, 72 h; series mostly up to 12.8 µM
Procedure, shortened: as §1

[18] = biological target: Glucocorticoid receptor (Homo sapiens) (UniProt P04150); assay: GR-GFP Redistribution (AID 450;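 active = compounds whose dose series gives a full or clear partial fitted curve of increased nuclear translocation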; also: potency is read from the fitted curve at half-maximal effect); settings: U2OS GR-GFP nuclear translocation, laser cytometry, 2 h
[19] = biological target: 3',5'-cyclic-AMP phosphodiesterase 4B (Homo sapiens) (UniProt Q07343); assay: qHTS Assay for Inhibitors of PDE-IV (AID 607; active = well fitted activation curve with a large enough effect in the main read-out, with a control signal flat, not every such curve was filed as active)
Procedure, shortened: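 HEK293 ACTOne cells with CNG channel (1000/well), endogenous PDE4; membrane potential dye, compounds up to 22.9 uM final. Fluorescence Ex 535/Em 590; RO 20-1724 (100 uM final) as reference.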

[20] = biological target: Ubiquitin carboxyl-terminal hydrolase 1 (Homo sapiens) (UniProt O94782); assay: Inhibitors of USP1/UAF1: Pilot qHTS (AID 504865; active = well fitted curve in the direction sought with a large enough effect; an effect the other way counts as inactive or inconclusive;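 also: rhodamine fluorescence freed from ubiquitin-rhodamine substrate followed over time; top concentration of the series differs between compounds; nearly all actives have a fitted effect of over 35% in size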)
Procedure, shortened: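 USP1/UAF1 complex (1nM) preincubated with compound 15 min at room temperature, then Ub-Rho substrate (150nM final) added. Fluorescence read kinetically at 480/540 nm, 6 reads every 60 seconds. Buffer: 50mM HEPES pH 7.8, 0.5mM EDTA, 0.1 mg/ml BSA, 1mM TCEP, 0.01% Tween-20.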

[21] = measured here: cell count channel max response
[22] = measured here: lipid channel max response

Ubiquitin carboxyl-terminal hydrolase 1 (Homo sapiens), sequence (O94782 whole entry, looked up): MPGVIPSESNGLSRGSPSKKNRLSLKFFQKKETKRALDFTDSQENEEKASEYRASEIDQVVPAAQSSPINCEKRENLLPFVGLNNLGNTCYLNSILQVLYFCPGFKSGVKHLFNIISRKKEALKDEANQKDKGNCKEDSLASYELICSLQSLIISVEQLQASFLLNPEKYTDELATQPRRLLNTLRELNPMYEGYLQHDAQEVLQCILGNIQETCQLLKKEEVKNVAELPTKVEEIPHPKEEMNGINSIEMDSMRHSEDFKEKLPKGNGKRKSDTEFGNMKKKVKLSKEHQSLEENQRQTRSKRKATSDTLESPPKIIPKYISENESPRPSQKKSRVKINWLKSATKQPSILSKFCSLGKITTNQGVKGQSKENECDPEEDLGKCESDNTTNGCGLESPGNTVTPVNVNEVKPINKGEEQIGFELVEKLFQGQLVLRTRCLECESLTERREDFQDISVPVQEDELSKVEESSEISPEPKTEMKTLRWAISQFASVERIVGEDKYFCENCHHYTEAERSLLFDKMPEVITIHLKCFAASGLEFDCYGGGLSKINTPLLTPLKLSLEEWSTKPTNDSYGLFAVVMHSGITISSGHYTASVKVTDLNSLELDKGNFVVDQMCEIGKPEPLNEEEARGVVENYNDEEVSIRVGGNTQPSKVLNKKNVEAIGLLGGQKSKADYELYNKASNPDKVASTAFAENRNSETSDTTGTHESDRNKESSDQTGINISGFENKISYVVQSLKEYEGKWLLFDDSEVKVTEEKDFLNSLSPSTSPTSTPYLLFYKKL
3',5'-cyclic-AMP phosphodiesterase 4B (Homo sapiens), sequence (Q07343 whole entry, looked up): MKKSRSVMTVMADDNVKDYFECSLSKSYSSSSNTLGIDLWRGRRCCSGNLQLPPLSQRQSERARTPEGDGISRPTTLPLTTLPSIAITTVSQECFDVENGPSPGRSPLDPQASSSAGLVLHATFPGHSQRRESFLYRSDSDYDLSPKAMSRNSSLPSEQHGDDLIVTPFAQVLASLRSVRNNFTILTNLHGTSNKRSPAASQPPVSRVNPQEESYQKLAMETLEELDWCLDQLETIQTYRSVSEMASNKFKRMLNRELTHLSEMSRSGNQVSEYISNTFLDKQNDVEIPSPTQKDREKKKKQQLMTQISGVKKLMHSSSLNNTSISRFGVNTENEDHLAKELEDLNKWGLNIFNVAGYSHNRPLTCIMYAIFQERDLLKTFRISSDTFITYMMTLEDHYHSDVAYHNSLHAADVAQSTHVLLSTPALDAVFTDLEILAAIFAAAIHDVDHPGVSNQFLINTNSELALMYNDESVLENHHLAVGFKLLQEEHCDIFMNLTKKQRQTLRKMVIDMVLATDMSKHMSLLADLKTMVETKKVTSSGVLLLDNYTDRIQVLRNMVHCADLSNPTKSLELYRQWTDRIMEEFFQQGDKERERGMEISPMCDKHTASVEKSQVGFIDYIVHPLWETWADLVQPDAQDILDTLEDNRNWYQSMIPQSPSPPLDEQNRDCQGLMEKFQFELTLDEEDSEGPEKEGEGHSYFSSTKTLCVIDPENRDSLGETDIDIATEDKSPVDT
Glucocorticoid receptor (Homo sapiens), sequence (P04150 whole entry, looked up, the tested form may be a part): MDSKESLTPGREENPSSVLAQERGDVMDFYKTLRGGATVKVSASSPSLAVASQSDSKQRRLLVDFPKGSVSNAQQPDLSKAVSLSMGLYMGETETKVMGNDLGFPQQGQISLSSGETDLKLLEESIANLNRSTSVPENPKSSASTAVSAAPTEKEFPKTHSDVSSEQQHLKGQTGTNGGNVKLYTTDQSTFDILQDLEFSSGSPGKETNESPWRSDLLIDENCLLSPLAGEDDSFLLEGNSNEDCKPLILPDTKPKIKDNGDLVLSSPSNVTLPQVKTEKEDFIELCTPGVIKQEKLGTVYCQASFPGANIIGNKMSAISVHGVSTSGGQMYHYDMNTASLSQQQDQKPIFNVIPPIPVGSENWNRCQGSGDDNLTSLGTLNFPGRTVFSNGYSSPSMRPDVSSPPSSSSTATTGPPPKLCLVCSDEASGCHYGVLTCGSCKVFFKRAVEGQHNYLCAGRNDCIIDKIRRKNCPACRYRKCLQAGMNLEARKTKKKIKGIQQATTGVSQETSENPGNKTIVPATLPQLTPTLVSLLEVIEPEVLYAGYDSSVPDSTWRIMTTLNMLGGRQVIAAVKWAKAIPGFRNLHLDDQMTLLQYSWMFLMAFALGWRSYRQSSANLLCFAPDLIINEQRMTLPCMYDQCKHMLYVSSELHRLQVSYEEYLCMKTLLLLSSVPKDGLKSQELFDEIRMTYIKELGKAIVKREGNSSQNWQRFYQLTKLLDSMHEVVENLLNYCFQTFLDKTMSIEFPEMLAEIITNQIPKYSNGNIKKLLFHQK
Cytochrome P450 1A2 (Homo sapiens), sequence (P05177 whole entry, looked up): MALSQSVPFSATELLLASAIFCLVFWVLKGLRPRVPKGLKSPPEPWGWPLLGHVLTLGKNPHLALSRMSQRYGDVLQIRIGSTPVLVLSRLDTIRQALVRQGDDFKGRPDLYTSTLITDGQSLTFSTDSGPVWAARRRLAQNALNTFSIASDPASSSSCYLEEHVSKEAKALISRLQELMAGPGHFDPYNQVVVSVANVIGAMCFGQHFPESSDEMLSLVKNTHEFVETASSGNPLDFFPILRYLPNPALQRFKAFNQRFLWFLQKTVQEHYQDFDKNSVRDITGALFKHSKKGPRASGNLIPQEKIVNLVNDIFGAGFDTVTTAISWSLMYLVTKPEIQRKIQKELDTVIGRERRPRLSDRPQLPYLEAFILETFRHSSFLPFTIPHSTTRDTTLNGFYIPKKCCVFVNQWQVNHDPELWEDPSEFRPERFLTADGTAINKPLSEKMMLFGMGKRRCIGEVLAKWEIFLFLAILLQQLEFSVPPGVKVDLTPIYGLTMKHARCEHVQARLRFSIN
Luciferin 4-monooxygenase (Photinus pyralis), sequence (P08659 whole entry, looked up): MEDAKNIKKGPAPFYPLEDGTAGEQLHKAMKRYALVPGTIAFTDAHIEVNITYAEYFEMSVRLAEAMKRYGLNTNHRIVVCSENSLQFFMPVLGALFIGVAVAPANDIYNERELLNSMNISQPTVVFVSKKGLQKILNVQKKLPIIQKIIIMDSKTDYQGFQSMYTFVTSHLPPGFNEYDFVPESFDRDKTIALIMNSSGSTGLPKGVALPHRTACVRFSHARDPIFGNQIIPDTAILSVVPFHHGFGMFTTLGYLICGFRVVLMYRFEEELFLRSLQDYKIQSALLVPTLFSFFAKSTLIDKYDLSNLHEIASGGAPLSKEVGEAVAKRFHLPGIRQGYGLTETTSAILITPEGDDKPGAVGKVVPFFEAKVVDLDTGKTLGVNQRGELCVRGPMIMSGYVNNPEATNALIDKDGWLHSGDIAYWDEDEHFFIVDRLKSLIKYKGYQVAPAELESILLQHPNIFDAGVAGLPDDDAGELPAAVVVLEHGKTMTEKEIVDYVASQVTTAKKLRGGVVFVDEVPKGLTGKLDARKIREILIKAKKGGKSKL
ATP-dependent 6-phosphofructokinase (Trypanosoma brucei brucei), sequence (O15648 whole entry, looked up): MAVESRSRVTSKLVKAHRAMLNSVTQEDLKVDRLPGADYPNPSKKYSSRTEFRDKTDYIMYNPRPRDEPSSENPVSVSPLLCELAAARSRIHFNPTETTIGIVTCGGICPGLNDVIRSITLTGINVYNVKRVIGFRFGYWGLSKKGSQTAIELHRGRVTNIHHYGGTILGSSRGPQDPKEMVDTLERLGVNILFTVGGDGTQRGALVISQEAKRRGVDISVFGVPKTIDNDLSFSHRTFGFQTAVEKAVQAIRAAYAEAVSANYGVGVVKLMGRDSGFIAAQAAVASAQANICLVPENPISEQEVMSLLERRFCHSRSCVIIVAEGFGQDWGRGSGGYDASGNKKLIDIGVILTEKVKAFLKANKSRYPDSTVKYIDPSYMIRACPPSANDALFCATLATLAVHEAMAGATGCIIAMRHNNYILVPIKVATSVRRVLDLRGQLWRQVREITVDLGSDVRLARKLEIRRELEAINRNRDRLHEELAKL

O=C(NC[C@@H](O)CO)c1c(I)c(C(=O)NC[C@@H](O)CO)c(I)c(N(CCO)C(=O)CO)c1I
outcome [1]: inactive
Potency [2]: inactive
activity change, negative = inhibition [3]: -8.22% (inactive)
outcome [4]: inactive
Potency [5]: > 20.6 µM (inactive)
Potency [6]: inactive
activity change, negative = inhibition [7]: -2.29% (inactive)
max response [7, 21]: -1.01%
max response [7, 22]: -0.682%
outcome [8]: inactive
Potency [9]: inactive
Potency [10]: inactive
activity, negative = inhibition ([11]; parasite line A): 7.51% (inactive)
activity, negative = inhibition ([11]; parasite line B): 8.28% (inactive)
Potency [12]: inactive
Potency [13]: inactive
Potency [14]: inactive
Potency [15]: inactive
Potency [16]: inactive
Potency [17]: inactive

Cc1c(O)c(=O)n(-c2ccccc2)n1C
outcome [1]: inactive
Potency [2]: inactive
activity change, negative = inhibition [3]: -1.71% (inactive)
outcome [4]: inactive
Potency [18]: > 20.6 µM (inactive)
Potency [5]: > 20.6 µM (inactive)
Potency [6]: inactive
outcome [19]: inactive
activity change, negative = inhibition [7]: -0.744% (inactive)
max response [7, 21]: 20.7%
max response [7, 22]: 19.1%
Potency [20]: inactive

C[C@@H]1O[C@H](O[C@@H]2[C@@H](Oc3cc(O)c4c(c3)O[C@H](c3ccc(O)cc3)CC4=O)O[C@@H](CO)[C@@H](O)[C@H]2O)[C@@H](O)[C@H](O)[C@@H]1O
outcome [1]: inactive
Potency [2]: inactive
activity change, negative = inhibition [3]: -5.97% (inactive)
outcome [4]: inactive
Potency [5]: > 20.6 µM (inactive)
Potency [6]: inactive
outcome [19]: inactive
activity change, negative = inhibition [7]: -1.64% (inactive)
max response [7, 21]: -4.7%
max response [7, 22]: -6.11%
Potency [20]: inactive

C=CCSC[C@@H]1Nc2cc(Cl)c(S(N)(=O)=O)cc2S(=O)(=O)N1
outcome [1]: inactive
Potency [2]: inactive
activity change, negative = inhibition [3]: -2.73% (inactive)
outcome [4]: inactive
Potency [18]: > 20.6 µM (inactive)
Potency [5]: > 20.6 µM (inactive)
Potency [6]: inactive
outcome [19]: inactive
activity change, negative = inhibition [7]: -0.966% (inactive)
max response [7, 21]: -24.3%
max response [7, 22]: -22.1%
Potency [20]: inactive

Nc1ccccc1S(N)(=O)=O
outcome [1]: inactive
Potency [2]: inactive
activity change, negative = inhibition [3]: -3.4% (inactive)
outcome [4]: inactive
Potency [18]: > 20.6 µM (inactive)
Potency [5]: > 20.6 µM (inactive)
Potency [6]: inactive
outcome [19]: inactive
activity change, negative = inhibition [7]: -3% (inactive)
max response [7, 21]: -21%
max response [7, 22]: -21.4%
Potency [20]: inactive

CCC(=O)O[C@@]1(C(=O)CCl)[C@@H](C)C[C@@H]2[C@H]3CCC4=CC(=O)C=C[C@@]4(C)[C@]3(F)[C@@H](O)C[C@@]21C
outcome [1]: inactive
Potency [2]: inactive
activity change, negative = inhibition [3]: -1.76% (inactive)
outcome [4]: inactive
Potency [18]: 0.000621 µM (active)
Potency [5]: < 5.9e-06 µM (active)
Potency [6]: inactive
activity change, negative = inhibition [7]: -3.93% (inactive)
max response [7, 21]: -18.1%
max response [7, 22]: -15.8%

CC(=O)[C@@H]1CC[C@@H]2[C@@H]3C[C@H](C)C4=CC(=O)CC[C@@]4(C)[C@H]3[C@H](O)C[C@]21C
outcome [1]: inactive
Potency [2]: inactive
activity change, negative = inhibition [3]: -5.99% (inactive)
outcome [4]: inactive
Potency [18]: 0.0015 µM (active)
Potency [6]: inactive
outcome [19]: inactive
activity change, negative = inhibition [7]: -5.46% (inactive)
max response [7, 21]: -5.95%
max response [7, 22]: -15.5%
outcome [8]: inactive
Potency [20]: inactive
Potency [9]: inactive
Potency [10]: inactive
activity, negative = inhibition ([11]; parasite line A): 0.756% (inactive)
activity, negative = inhibition ([11]; parasite line B): -6.03% (inactive)
Potency [12]: inactive
Potency [13]: inactive
Potency [14]: inactive
Potency [15]: inactive
Potency [16]: inactive
Potency [17]: inactive

Reference: PubChem BioAssay (NCATS)
